According to publication PMC7862700, “An all-to-all approach to the identification of sequence-specific readers for epigenetic DNA modifications on cytosine”:

How the values were obtained:
Experiment in all cases: DAPPL (digital affinity profiling via proximity ligation, sequencing); 10 mM Tris-HCl pH 7.5, 50 mM NaCl, 1 mM DTT, 4% glycerol, room temperature, 30 min; GST-TFs on glutathione beads, 16-mer random dsDNA library, 0.1% formaldehyde crosslink after washing; high values mean tight binding
Settings in all cases: protein: recombinant; tags: N-terminal GST; dsDNA, one strand shown
FLI1 = molecular target: T1, FLI1 (Homo sapiens, UniProt Q01543 1-452)
T1 sequence: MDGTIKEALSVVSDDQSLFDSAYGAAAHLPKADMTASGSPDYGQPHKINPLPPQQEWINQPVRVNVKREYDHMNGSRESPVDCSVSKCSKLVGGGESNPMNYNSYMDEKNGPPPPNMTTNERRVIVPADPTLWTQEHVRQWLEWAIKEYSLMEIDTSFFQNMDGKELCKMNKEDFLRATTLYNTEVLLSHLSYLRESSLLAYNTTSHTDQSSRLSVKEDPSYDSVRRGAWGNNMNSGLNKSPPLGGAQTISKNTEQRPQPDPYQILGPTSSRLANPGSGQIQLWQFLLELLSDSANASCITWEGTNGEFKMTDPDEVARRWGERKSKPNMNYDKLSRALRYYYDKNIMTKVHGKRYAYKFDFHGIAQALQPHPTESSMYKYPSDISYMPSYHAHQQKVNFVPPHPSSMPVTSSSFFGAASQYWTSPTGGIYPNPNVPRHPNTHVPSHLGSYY
Method in brief: (§1)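 A tag-only sample was pooled with DNA-barcoded human transcription factors that had been expressed in yeast as GST fusions and captured on glutathione beads. The pools were incubated for 30 min at room temperature with 200 nmole of a random double-stranded 16-mer DNA library in Tris/NaCl/DTT/glycerol buffer, then washed, crosslinked with 0.1% formaldehyde, proximity-ligated (BsaI/T4 ligase, 1 h, 37 °C), PCR-amplified and sequenced on an Illumina NextSeq500. Binding signal is each hexamer's read frequency for a factor divided by its frequency for the tag-only sample.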

ELK1 = molecular target: T2, ELK1 (Homo sapiens, UniProt P19419 1-428)
T2 sequence: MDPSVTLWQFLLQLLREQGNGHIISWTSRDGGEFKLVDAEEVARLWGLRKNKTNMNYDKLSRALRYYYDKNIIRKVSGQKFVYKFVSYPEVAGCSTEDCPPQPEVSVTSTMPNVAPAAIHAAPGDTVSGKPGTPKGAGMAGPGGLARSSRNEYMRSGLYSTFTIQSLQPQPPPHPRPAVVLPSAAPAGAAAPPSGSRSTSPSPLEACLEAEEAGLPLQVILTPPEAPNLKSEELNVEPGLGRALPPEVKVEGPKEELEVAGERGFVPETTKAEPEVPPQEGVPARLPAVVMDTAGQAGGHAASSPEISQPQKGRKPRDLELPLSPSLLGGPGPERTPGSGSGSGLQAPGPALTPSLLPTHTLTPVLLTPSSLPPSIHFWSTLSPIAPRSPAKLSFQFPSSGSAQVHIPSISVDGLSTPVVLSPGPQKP
Method in brief: as §1

GABPA = molecular target: T3, GABPA (Homo sapiens, UniProt Q06546 1-454)
T3 sequence: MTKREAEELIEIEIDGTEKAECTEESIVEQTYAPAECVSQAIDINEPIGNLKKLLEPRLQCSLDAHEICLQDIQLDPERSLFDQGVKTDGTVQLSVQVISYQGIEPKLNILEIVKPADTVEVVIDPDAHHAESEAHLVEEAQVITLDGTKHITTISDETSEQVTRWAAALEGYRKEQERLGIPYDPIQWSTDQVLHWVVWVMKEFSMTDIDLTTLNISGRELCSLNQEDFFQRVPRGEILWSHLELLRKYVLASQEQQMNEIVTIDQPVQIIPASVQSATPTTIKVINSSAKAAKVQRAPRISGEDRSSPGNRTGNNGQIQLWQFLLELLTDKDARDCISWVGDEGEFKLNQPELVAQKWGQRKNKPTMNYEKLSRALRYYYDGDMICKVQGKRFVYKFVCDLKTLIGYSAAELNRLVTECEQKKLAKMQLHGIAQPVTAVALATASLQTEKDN
Method in brief: as §1

ERG = molecular target: T4, ERG (Homo sapiens, UniProt P11308 1-479)
T4 sequence: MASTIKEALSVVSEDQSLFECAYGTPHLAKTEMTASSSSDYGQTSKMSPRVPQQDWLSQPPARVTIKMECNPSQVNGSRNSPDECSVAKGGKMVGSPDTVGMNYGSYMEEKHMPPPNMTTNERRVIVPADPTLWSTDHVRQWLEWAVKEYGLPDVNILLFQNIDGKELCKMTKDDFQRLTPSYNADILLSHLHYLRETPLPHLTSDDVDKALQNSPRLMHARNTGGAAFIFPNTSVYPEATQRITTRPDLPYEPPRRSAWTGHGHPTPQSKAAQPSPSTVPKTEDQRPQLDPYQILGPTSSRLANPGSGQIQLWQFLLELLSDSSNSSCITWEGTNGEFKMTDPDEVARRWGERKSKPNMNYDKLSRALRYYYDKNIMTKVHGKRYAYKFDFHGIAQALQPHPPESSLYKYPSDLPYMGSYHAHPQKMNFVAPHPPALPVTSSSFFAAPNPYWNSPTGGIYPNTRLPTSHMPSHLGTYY
Method in brief: as §1

ELF1 = ELF1 (Homo sapiens, UniProt P32519 1-619)
Method in brief: as §1

EHF = molecular target: T5, EHF (Homo sapiens, UniProt Q9NZC4 1-300)
T5 sequence: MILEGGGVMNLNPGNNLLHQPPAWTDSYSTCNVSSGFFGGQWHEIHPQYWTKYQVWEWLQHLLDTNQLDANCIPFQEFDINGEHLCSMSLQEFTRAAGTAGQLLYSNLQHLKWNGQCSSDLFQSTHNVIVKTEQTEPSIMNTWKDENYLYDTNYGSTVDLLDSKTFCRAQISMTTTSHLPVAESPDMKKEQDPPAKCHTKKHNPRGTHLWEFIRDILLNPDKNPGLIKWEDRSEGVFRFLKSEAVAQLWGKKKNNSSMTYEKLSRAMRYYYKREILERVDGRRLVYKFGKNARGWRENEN
Method in brief: as §1

SPI1 = SPI1 (Homo sapiens, UniProt P17947 1-270)
Method in brief: as §1

SPIB = SPIB (Homo sapiens, UniProt Q01892 1-262)
Method in brief: as §1

ELK3 = molecular target: T6, ELK3 (Homo sapiens, UniProt P41970 1-407)
T6 sequence: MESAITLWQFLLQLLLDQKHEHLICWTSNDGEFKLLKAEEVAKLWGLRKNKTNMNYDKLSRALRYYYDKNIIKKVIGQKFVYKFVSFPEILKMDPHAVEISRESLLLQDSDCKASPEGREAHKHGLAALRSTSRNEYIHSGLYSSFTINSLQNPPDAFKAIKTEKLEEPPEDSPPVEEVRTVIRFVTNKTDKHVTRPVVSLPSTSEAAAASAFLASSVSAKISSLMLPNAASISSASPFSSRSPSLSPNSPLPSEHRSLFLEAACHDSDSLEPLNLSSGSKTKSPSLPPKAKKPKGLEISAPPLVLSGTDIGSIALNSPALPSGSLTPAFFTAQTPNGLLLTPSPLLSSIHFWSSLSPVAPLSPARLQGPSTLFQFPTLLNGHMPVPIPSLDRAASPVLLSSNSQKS
Method in brief: as §1

Chain of SPIB (Q01892 whole entry): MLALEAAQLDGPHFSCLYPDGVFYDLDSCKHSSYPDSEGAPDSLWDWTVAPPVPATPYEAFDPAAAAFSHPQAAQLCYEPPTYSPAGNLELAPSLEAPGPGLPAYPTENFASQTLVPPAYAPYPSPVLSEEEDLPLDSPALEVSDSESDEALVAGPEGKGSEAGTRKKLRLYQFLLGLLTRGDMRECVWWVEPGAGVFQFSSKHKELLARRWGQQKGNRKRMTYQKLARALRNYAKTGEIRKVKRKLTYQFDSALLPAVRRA
Chain of ELF1 (P32519 whole entry): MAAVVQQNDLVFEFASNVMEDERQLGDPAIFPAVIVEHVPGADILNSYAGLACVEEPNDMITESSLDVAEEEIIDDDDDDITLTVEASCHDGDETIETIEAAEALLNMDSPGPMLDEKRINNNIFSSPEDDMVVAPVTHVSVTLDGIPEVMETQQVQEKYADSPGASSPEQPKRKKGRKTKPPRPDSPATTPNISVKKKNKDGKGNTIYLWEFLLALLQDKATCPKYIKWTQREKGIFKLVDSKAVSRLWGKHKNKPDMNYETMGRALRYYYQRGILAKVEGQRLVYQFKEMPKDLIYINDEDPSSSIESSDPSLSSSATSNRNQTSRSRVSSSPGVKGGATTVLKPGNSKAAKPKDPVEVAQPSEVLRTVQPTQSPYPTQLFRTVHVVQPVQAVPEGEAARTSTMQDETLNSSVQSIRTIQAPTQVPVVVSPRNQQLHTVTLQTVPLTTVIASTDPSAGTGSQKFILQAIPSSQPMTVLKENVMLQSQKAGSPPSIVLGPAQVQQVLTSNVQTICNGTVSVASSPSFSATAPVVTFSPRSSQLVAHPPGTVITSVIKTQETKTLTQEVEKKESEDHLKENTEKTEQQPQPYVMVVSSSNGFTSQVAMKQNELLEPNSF

| Sequence | binding signal (FLI1) | binding signal (ELK1) | binding signal (GABPA) | binding signal (ERG) | binding signal (ELF1) | binding signal (EHF) | binding signal (SPI1) | binding signal (SPIB) | binding signal (ELK3) |
| --- | --- | --- | --- | --- | --- | --- | --- | --- | --- |
| CGTAAC | 1.19 fold enrichment (6-mer frequency, TF over GST control) | 1.12 fold enrichment (6-mer frequency, TF over GST control) | 1.17 fold enrichment (6-mer frequency, TF over GST control) | 1.07 fold enrichment (6-mer frequency, TF over GST control) | 1.11 fold enrichment (6-mer frequency, TF over GST control) | 1.16 fold enrichment (6-mer frequency, TF over GST control) | 1.08 fold enrichment (6-mer frequency, TF over GST control) | 1.16 fold enrichment (6-mer frequency, TF over GST control) | 1.07 fold enrichment (6-mer frequency, TF over GST control) |
| CTCCAG | 1.08 fold enrichment (6-mer frequency, TF over GST control) | 1.12 fold enrichment (6-mer frequency, TF over GST control) | 1.26 fold enrichment (6-mer frequency, TF over GST control) | 1.16 fold enrichment (6-mer frequency, TF over GST control) | 1.19 fold enrichment (6-mer frequency, TF over GST control) | 1.17 fold enrichment (6-mer frequency, TF over GST control) | 1.21 fold enrichment (6-mer frequency, TF over GST control) | 1.23 fold enrichment (6-mer frequency, TF over GST control) | 1.29 fold enrichment (6-mer frequency, TF over GST control) |
| GTCCTC | 1.15 fold enrichment (6-mer frequency, TF over GST control) | 1.22 fold enrichment (6-mer frequency, TF over GST control) | 1.17 fold enrichment (6-mer frequency, TF over GST control) | 1.21 fold enrichment (6-mer frequency, TF over GST control) | 1.18 fold enrichment (6-mer frequency, TF over GST control) | 1.28 fold enrichment (6-mer frequency, TF over GST control) | 1.25 fold enrichment (6-mer frequency, TF over GST control) | 1.21 fold enrichment (6-mer frequency, TF over GST control) | 1.22 fold enrichment (6-mer frequency, TF over GST control) |
| TACAAA | 1.14 fold enrichment (6-mer frequency, TF over GST control) | 1.14 fold enrichment (6-mer frequency, TF over GST control) | 1.1 fold enrichment (6-mer frequency, TF over GST control) | 1.08 fold enrichment (6-mer frequency, TF over GST control) | 1.14 fold enrichment (6-mer frequency, TF over GST control) | 1.2 fold enrichment (6-mer frequency, TF over GST control) | 1.07 fold enrichment (6-mer frequency, TF over GST control) | 1.06 fold enrichment (6-mer frequency, TF over GST control) | 1.06 fold enrichment (6-mer frequency, TF over GST control) |
| CTTGCA | 1.33 fold enrichment (6-mer frequency, TF over GST control) | 1.44 fold enrichment (6-mer frequency, TF over GST control) | 1.31 fold enrichment (6-mer frequency, TF over GST control) | 1.27 fold enrichment (6-mer frequency, TF over GST control) | 1.4 fold enrichment (6-mer frequency, TF over GST control) | 1.33 fold enrichment (6-mer frequency, TF over GST control) | 1.25 fold enrichment (6-mer frequency, TF over GST control) | 1.26 fold enrichment (6-mer frequency, TF over GST control) | 1.34 fold enrichment (6-mer frequency, TF over GST control) |
| CACACG | 1.14 fold enrichment (6-mer frequency, TF over GST control) | 1.11 fold enrichment (6-mer frequency, TF over GST control) | 1.23 fold enrichment (6-mer frequency, TF over GST control) | 1.07 fold enrichment (6-mer frequency, TF over GST control) | 1.21 fold enrichment (6-mer frequency, TF over GST control) | 1.12 fold enrichment (6-mer frequency, TF over GST control) | 1.08 fold enrichment (6-mer frequency, TF over GST control) | 1.15 fold enrichment (6-mer frequency, TF over GST control) | 1.03 fold enrichment (6-mer frequency, TF over GST control) |
| AACACG | 1.26 fold enrichment (6-mer frequency, TF over GST control) | 1.23 fold enrichment (6-mer frequency, TF over GST control) | 1.1 fold enrichment (6-mer frequency, TF over GST control) | 1.22 fold enrichment (6-mer frequency, TF over GST control) | 1.18 fold enrichment (6-mer frequency, TF over GST control) | 1.14 fold enrichment (6-mer frequency, TF over GST control) | 1.17 fold enrichment (6-mer frequency, TF over GST control) | 1.13 fold enrichment (6-mer frequency, TF over GST control) | 1.16 fold enrichment (6-mer frequency, TF over GST control) |
| GAAGTT | 1.76 fold enrichment (6-mer frequency, TF over GST control) | 1.66 fold enrichment (6-mer frequency, TF over GST control) | 1.63 fold enrichment (6-mer frequency, TF over GST control) | 1.77 fold enrichment (6-mer frequency, TF over GST control) | 1.61 fold enrichment (6-mer frequency, TF over GST control) | 1.72 fold enrichment (6-mer frequency, TF over GST control) | 2.02 fold enrichment (6-mer frequency, TF over GST control) | 1.72 fold enrichment (6-mer frequency, TF over GST control) | 1.62 fold enrichment (6-mer frequency, TF over GST control) |
